Inconclusive results are not listed. Calls of active or inactive are those of the source. Calls follow the shape of the dose curve; as a rule, active = well fitted curve in the direction sought with a large enough effect; inconclusive = small, poorly fitted or top-dose-only effect, or another doubt; inactive = no such curve, though single readings can be large or run the other way.
Assay: Secondary Assay for Inhibitors of Human Cdc-like kinase 4 (Clk4): HEK-293 Cell Viability Assay;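 also: cytotoxic hits lower the ATP light signal so activity reflects loss of viability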; as to activity change, negative = cytotoxicity: % of control where 0% means no effect
Settings: HEK-293 viability, ATP luminescence (CellTiter-Glo), 24/48 h; series mostly up to 46.1 µM; activity change, negative = cytotoxicity: at the top concentration
Description: NIH Molecular Libraries Probe Production Centers Network [MLPCN] NIH Chemical Genomics Center [NCGC] MLPCN Grant: 1R03MH084827-01 Assay Submitter (PI): Tom Misteli NCGC Assay Overview: Cytotoxicity of the active compounds in the Clk4 screens was assessed using the CellTiter-Glo Luminescent Cell Viability Assay kit (Promega, USA) in the HEK-293 (ATCC) cell line. CellTiter-Glo measures the intracellular ATP present in metabolically active cells using Ultra-Glo as the luciferase to detect ATP levels. In brief, the luciferase in the buffer catalyzes the oxidation of luciferin to oxyluciferin and light which is dependent on ATP. […] Wells treated with various concentrations of cycloheximide (Sigma) and DMSO, and wells with media alone were used as positive and negative controls, respectively. […] [1] http://www.promega.com/tbs/tb288/tb288.pdf
NCGC Assay Protocol Summary: HEK-293 cells were grown in a flask up to 80% confluence. Cells were trypsinized, washed, and resuspended in MEM Eagle + 10% FBS + 1% pen-strep media at a concentration of 120 cells/uL. Five uL/well of cell solution was dispensed into a 1536-well assay plates (Greiner, solid white medium-binding plates) with Aurora Discovery BioRAPTR Flying Reagent Dispenser (FRD; Beckton-Dickenson). Cells were pre-incubated at 37 degree Celsius, 5% CO2 for four hours. Compound and control solutions (23nL) were then transferred to the assay plate using the Kalypsys 1536-pin tool. Assay plates were re- incubated at 37 degree Celsius, 5% CO2. After 24 or 48 hours, five uL of CellTiter Glo detection reagent was added. Luminescence signal was read with Perkin Elmer ViewLux plate reader after 30 min room temperature incubation.
Potency is read from the fitted curve at half-maximal effect.

Structure (SMILES) | activity change, negative = cytotoxicity | Potency
CCN(CCc1cn(C)cn1)c1ncnc2ccc(-c3ccc4c(c3)OCO4)cc12 | -6.06% (inactive) | 
Cc1ccsc1CN(C)c1ncnc2ccc(-c3ccc([C@@H](C)O)o3)cc12 |  | inactive
O=Cc1ccc(-c2ccc3ncnc(NCc4cccs4)c3c2)o1 | -5.69% (inactive) | 
c1nc(N2CCOCC2)c2cc(-c3ccc4c(c3)OCO4)ccc2n1 | -4.64% (inactive) | 
CN(Cc1ncc[nH]1)c1ncnc2ccc(-c3ccc4c(c3)OCO4)cc12 | -16% (inactive) | 
Cc1cccc(CNc2ncnc3ccc(-c4ccc5c(c4)OCO5)cc23)c1 | -12.4% (inactive) | 
Clc1cccc(-c2ccc3ncnc(NCc4ccc5c(c4)OCO5)c3c2)c1 | -13.9% (inactive) | 
Cn1ccc2cc(-c3ccc4ncnc(NCc5cccnc5)c4c3)ccc21 | 5.41% (inactive) | 
CCOC(=O)c1ccoc1-c1ccc2ncnc(NCc3csc(C)n3)c2c1 | -12.9% (inactive) | 
c1cncc(CNc2ncnc3ccc(-c4ccc5c(c4)OCO5)cc23)c1 | -18.8% (inactive) | 
COc1cccc(-c2ccc3ncnc(NCc4cccc(F)c4)c3c2)c1 | -5.1% (inactive) | 
Cc1csc(CNc2ncnc3cc(-c4ccc5c(c4)OCO5)ccc23)n1 | 0.525% (inactive) | 
CCOC(=O)c1ccc(-c2ccc3ncnc(NCc4csc(C)n4)c3c2)o1 | -8.57% (inactive) | 
CCN1/C(=C/C(C)=O)Sc2ccc(OC)cc21 | -13.9% (inactive) | 
CN(C)CCNc1ncnc2ccc(-c3ccc4c(c3)OCO4)cc12 | -19.2% (inactive) | 
c1csc(CNc2ncnc3ccc(-c4ccc5c(c4)OCO5)cc23)c1 |  | inactive
Cc1nc(C)c(-c2ccc3ncnc(NCc4ncc[nH]4)c3c2)s1 | -19.3% (inactive) | 
Cc1cccc(CNc2ncnc3ccc(-c4ccc5c(c4)OCCO5)cc23)c1 | -23.9% (inactive) | 
OCc1ccc(-c2ccc3ncnc(NCCc4cnc[nH]4)c3c2)o1 | -7.68% (inactive) | 
CCNC(=O)c1ccc(-c2ccc3ncnc(NCc4ccc(C)o4)c3c2)o1 | -9.43% (inactive) | 

Structure (SMILES) | activity change, negative = cytotoxicity | Potency
Cc1nc(CCNc2ncnc3ccc(-c4ccc5c(c4)OCO5)cc23)cs1 | -12.5% (inactive) | 
c1coc(-c2ccc3ncnc(NCc4cccs4)c3c2)c1 | -9.79% (inactive) | 
Cc1csc(CNc2ncnc3ccc(-c4ccc(C(=O)O)o4)cc23)n1 | 7.98% (inactive) | 
CN(Cc1cncn1C)c1ncnc2ccc(-c3ccc4c(c3)OCO4)cc12 | -6.1% (inactive) | 
Cc1ccsc1CN(C)c1ncnc2ccc(-c3ccc(COC(=O)N(C)C)o3)cc12 | -11.5% (inactive) | 
Cc1cccc(CNc2ncnc3ccc(-c4ccccc4Cl)cc23)c1 | -18.8% (inactive) | 
CN(CC1CCCCO1)c1ncnc2ccc(-c3ccc4c(c3)OCO4)cc12 (stereo not given) | 6.87% (inactive) | 
Cc1cc(CNc2ncnc3ccc(-c4ccc5c(c4)OCO5)cc23)c(C)o1 | -18.2% (inactive) | 
Cc1csc(CNc2ncnc3ccc(-c4ccc5c(c4)OCCO5)cc23)c1 | -15.6% (inactive) | 
c1nc(NCCc2cnc[nH]2)c2ccc(-c3ccc4c(c3)OCO4)cc2n1 | -4.05% (inactive) | 
Fc1cccc(CNc2ncnc3ccc(-c4cccc(Cl)c4)cc23)c1 | -12.4% (inactive) | 
Cc1nc(CNc2ncnc3ccc(-c4ccc5c(c4)OCO5)cc23)cs1 | -2.75% (inactive) | 
Cc1occc1-c1ccc2ncnc(NCc3ncc[nH]3)c2c1 | -0.463% (inactive) | 
Cc1csc(CNc2ncnc3ccc(-c4ccc(C(C)O)o4)cc23)n1 (stereo not given) | 1.29% (inactive) | 
Cc1occc1-c1ccc2ncnc(NCCc3cnc[nH]3)c2c1 | -16.7% (inactive) | 
Clc1cccc(-c2ccc3ncnc(NCc4cccnc4)c3c2)c1 | -22.8% (inactive) | 
Cc1csc(CNc2ncnc3ccc(-c4ccco4)cc23)c1 | -6.58% (inactive) | 
Cn1cnc(CCNc2ncnc3ccc(-c4ccc5c(c4)OCO5)cc23)c1 | 1.14% (inactive) | 
Cc1nc(C)c(-c2ccc3ncnc(NCCc4cnc[nH]4)c3c2)s1 | 0.818% (inactive) | 
CN1CCN(c2ncc3nc(-c4cn(C)c5ccccc45)c(=O)n(Cc4cccs4)c3n2)CC1 |  | 8.88 µM (active)

From PubChem BioAssay AID504534 (National Center for Advancing Translational Sciences (NCATS), 2011)
